Test results published in PubChem BioAssay AID1159580 (chemical genetic matrix, 2015).
The campaign covered roughly 5,500 compounds. About 2,000 (36%) were called active. Another 18% or so got no clear call; they are omitted. Rule as the data show it: active = normalized growth mostly below about 0.91 (no sharp cut-off); inconclusive = no clear call, values can overlap the other calls; inactive = mostly above about 0.92. The list shows a part of the results.

Assay: chemical genetic growth profiling, strain panel (AID 1159580);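 also: tested at 20 µM; growth read once vehicle control cultures reached saturation at 30 °C; 1 = growth at the plate median or of vehicle wells; lower values mean less growth of the strain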
Conditions: S. cerevisiae deletion strains, growth OD

Measured: normalized growth

O=C(O)[C@@H](S)[C@@H](S)C(=O)O
inactive: locus YAL030W, strain snc1, hits give low values 0.975 | locus YBL061C, strain skt5, hits give low values 0.967 | locus YBR023C, strain chs3, hits give low values 0.962 | locus YBR171W, strain sec66, hits give low values 0.976 | locus YCL011C, strain gbp2, hits give low values 0.921 | locus YCL016C, strain dcc1, hits give low values 0.945 | locus YCL061C, strain MRC1, hits give low values 0.936 | locus YCL069W, strain vba3, hits give low values 0.953 | locus YCR088W, strain abp1, hits give low values 0.971 | locus YDL005C, strain med2, hits give low values 1 | locus YDL040C, strain nat1, hits give low values 0.971 | locus YDR001C, strain nth1, hits give low values 0.971 | locus YDR159W, strain sac3, hits give low values 0.91 | locus YDR195W, strain ref2 1.01 | locus YDR297W, strain sur2, hits give low values 0.975 | locus YDR334W, strain swr1, hits give low values 0.958 | locus YEL003W, strain gim4, hits give low values 0.962 | locus YEL037C, strain rad23, hits give low values 0.953 | locus YEL061C, strain CIN8 (second series), hits give low values 0.977 | locus YER015W, strain faa2, hits give low values 0.958 | locus YER016W, strain bim1, hits give low values 0.952 | locus YER111C, strain swi4, hits give low values 0.965 | locus YGL167C, strain pmr1, hits give low values 0.976 | locus YGL227W, strain vid30, hits give low values 0.978 | locus YHR142W, strain chs7, hits give low values 0.937 | locus YJL092W, strain hpr5, hits give low values 0.932 | locus YJL095W, strain BCK1 (second series), hits give low values 0.973 | locus YJL115W, strain asf1, hits give low values 0.969 | locus YJL129C, strain trk1, hits give low values 0.982 | locus YJL154C, strain vps35, hits give low values 0.979 | locus YJL164C, strain tpk1, hits give low values 0.966 | locus YJL187C, strain SWE1, hits give low values 0.979 | locus YKL160W, strain elf1, hits give low values 0.974 | locus YKR026C, strain gcn3, hits give low values 0.978 | locus YKR091W, strain srl3, hits give low values 0.977 | locus YLL026W, hits give low values 0.932 | locus YLL041C, strain sdh2, hits give low values 0.978 | locus YLR027C, strain aat2, hits give low values 0.938 | locus YLR221C, strain rsa3, hits give low values 0.919 | locus YLR258W, strain gsy2, hits give low values 0.93 | locus YLR262C, strain YPT6 (second series), hits give low values 0.898 | locus YLR342W, strain FKS1, hits give low values 0.964 | locus YLR384C, strain iki3, hits give low values 0.979 | locus YML120C, strain ndi1, hits give low values 0.987 | locus YMR125W, strain sto1, hits give low values 0.951 | locus YMR129W, hits give low values 0.963 | locus YMR231W, strain pep5, hits give low values 0.982 | locus YNL209W, strain ssb2, hits give low values 0.974 | locus YNL248C, strain rpa49, hits give low values 0.926 | locus YNL322C, strain KRE1 (second series), hits give low values 0.97 | locus YNR049C, strain mso1, hits give low values 0.941 | locus YOR001W, strain rrp6, hits give low values 0.992 | locus YOR070C, strain gyp1, hits give low values 0.961 | locus YOR080W, strain dia2, hits give low values 0.968 | locus YOR083W, strain WHI5, hits give low values 0.924 | locus YOR265W, strain rbl2, hits give low values 0.976 | locus YPL078C, strain atp4, hits give low values 0.96 | locus YPL106C, strain sse1, hits give low values 0.931 | locus YPL240C, strain hsp82, hits give low values 0.987
active: locus YAL021C, strain ccr4, hits give low values 0.545 | locus YAL026C, strain drs2, hits give low values 0.836 | locus YBR009C, strain hhf1, hits give low values 0.875 | locus YBR231C, strain swc5, hits give low values 0.887 | locus YBR279W, strain paf1, hits give low values 0.922 | locus YDR069C, strain doa4, hits give low values 0.681 | locus YDR137W, strain rgp1, hits give low values 0.73 | locus YDR335W, strain msn5, hits give low values 0.911 | locus YDR392W, strain spt3, hits give low values 0.532 | locus YER155C, strain BEM2 (second series), hits give low values 0.662 | locus YFR010W, strain ubp6, hits give low values 0.828 | locus YGL173C, strain kem1, hits give low values 0.892 | locus YGL240W, strain doc1, hits give low values 0.886 | locus YGL253W, strain hxk2, hits give low values 0.678 | locus YHR013C, strain ard1, hits give low values 0.533 | locus YHR027C, strain rpn1, hits give low values 0.885 | locus YHR030C, strain SLT2, hits give low values 0.337 | locus YHR079C, strain IRE1, hits give low values 0.426 | locus YJL095W, strain BCK1, hits give low values 0.413 | locus YJL166W, strain qcr8, hits give low values 0.859 | locus YJR066W, strain TOR1, hits give low values 0.417 | locus YLL001W, strain dnm1, hits give low values 0.888 | locus YLR113W, strain HOG1, hits give low values 0.443 | locus YLR320W, strain mms22, hits give low values 0.798 | locus YLR357W, strain rsc2, hits give low values 0.798 | locus YLR370C, strain arc18, hits give low values 0.81 | locus YMR058W, strain fet3, hits give low values 0.832 | locus YMR205C, strain PFK2, hits give low values 0.808 | locus YNL071W, strain lat1, hits give low values 0.695 | locus YNL183C, strain NPR1, hits give low values 0.516 | locus YOR106W, strain vam3, hits give low values 0.496 | locus YOR231W, strain MKK1, hits give low values 0.324 | locus YOR270C, strain vph1, hits give low values 0.357 | locus YOR290C, strain snf2, hits give low values 0.722 | locus YPL051W, strain arl3, hits give low values 0.899 | locus YPL256C, strain CLN2, hits give low values 0.474
